Source: PubChem (National Center for Advancing Translational Sciences (NCATS))
HTT aggregate: mutant huntingtin aggregation inhibition | PC12 HttQ103-GFP aggregates, Acumen cytometry, 40 h | Potency, µM (top dose mostly 46.1 µM), usual class: inhibitors | AID 1688 | actives 1.1% (n = 220,000); also: nearly all actives have a fitted effect of over 60% in size
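Inducible Q103 Huntingtin exon 1–GFP PC12 line, 1500 cells/well in phenol red free DMEM with 5% equine and 5% calf serum. Tebufenozide 100 nM induced expression; compounds titrated; aggregates quantified by cytometry.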
HPGD block: inhibitors of human 15-hydroxyprostaglandin dehydrogenase (HPGD). P15428. purified HPGD, NADH fluorescence kinetic, PGE2 substrate. Potency, µM, hits mostly inhibitors. actives 4.3% (n = 150,000). AID 894; active = well fitted inhibition curve with a large enough effect, not every such curve was filed as active; inconclusive = small, poorly fitted or top-dose-only effect, or another doubt; inactive = no such curve, though single readings can be large or run the other way
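20 nM HPGD preincubated 15 min at room temperature with compound in 50 mM Tris-HCl pH 8, 0.01% Tween 20. Started with 1 mM NAD+ and 30 uM prostaglandin E2; NADH fluorescence (360/450 nm) read 5 times over 30-s intervals, last minus first.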
CBFb-RUNX1 inh: inhibitors of human CBF-beta and RUNX1 interaction. Q01196+Q13951. AlphaScreen CBFb-His/RUNX1-biotin binding, biochemical. Potency, µM (top dose mostly 59.8 µM), actives largely listed as inhibitors. 230,000 tested, under 10 active
Target sequence (Q01196 whole entry, looked up): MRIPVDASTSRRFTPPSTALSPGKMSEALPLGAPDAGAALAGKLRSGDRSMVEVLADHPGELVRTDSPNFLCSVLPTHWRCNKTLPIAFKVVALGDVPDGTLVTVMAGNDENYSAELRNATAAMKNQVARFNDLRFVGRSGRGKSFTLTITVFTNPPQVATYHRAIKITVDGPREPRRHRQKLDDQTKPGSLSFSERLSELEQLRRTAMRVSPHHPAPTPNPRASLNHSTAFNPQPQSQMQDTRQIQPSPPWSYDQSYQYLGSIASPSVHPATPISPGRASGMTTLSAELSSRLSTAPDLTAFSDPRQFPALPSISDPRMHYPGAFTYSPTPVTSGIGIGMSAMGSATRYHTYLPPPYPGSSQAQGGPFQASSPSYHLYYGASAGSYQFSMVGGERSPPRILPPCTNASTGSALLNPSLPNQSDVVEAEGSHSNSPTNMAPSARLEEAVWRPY
Target sequence (Q13951 whole entry, looked up): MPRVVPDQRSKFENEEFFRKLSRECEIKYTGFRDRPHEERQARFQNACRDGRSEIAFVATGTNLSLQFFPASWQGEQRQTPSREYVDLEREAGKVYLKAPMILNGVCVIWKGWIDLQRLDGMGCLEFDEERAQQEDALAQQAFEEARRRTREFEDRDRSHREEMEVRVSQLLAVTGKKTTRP
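CBF-beta (His) and RUNX1 (biotin), 30 nM each; 20 min preassociation; + compound, 15 min; + beads 50 ng each (Ni, streptavidin), 90 min; RT; AlphaScreen read.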
ALDH1A1 inh: blocks purified human ALDH1A1 activity. P00352. Purified ALDH1A1, NADH fluorescence, propionaldehyde substrate. Potency, µM (doses to about 75.3 µM), actives largely listed as inhibitors. actives 7.3% (n = 220,000). AID 1030; active = well fitted inhibition curve with a large enough effect, not every such curve was filed as active; inconclusive = small, poorly fitted or top-dose-only effect, or another doubt; inactive = no such curve, though single readings can be large or run the other way
PNC assembly inh: perinucleolar compartment assembly inhibition; actives 3.1% (n = 140,000); PC3M PTB-GFP, PNC prevalence imaging, 16 h; active compounds read low; activity change (PNC), negative = inhibition, % at 10 µM; AID 2417;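 active = readout at or below -70, meaning at least 70% loss of cells showing the perinucleolar compartment, a nuclear body marking cancer cells; inconclusive = readout between -30 and a set limit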
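Read-out is percentage of cells bearing a perinucleolar compartment, from automated 20x imaging of fixed, Hoechst-stained PC3M PTB-GFP cells. Cells were seeded 4 h, then exposed 16 h to compound (23 nl of library stock) in duplicate plates.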
HTT cytoprotect: cytoprotection in Huntington HTT-Q103 PC12 cell model | Potency, µM (highest dose often 56.4 µM), hits mostly activators | PC12 HTT-Q103 induced, cytoprotection, ATP luminescence, 40 h | AID 1471 | actives 0.14% (n = 230,000); also: nearly all actives have a fitted effect of over 45% in size
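Stable PC12 Q103-GFP cells in serum-supplemented, phenol red-free DMEM; induction by tebufenozide at 100 nM final; compound dose series; cell viability quantified luminescently from ATP.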
Numbers stand for hits; - = inactive; ? = inconclusive; . = no result shown; ! = not active in a repeat; [ ] = dose if it differs, or a comment. Compounds with a hit are over-represented: about 11% of the library has one in this group of screens. Unless noted, calls follow the shape of the dose curve; as a rule, active = well fitted curve in the direction sought with a large enough effect; inconclusive = small, poorly fitted or top-dose-only effect, or another doubt; inactive = no such curve, though single readings can be large; an effect the other way counts as inactive or inconclusive.

SMILES	HTT aggregate	HPGD block	CBFb-RUNX1 inh	ALDH1A1 inh	PNC assembly inh	HTT cytoprotect
CCCCC/C=C/C=C1/C(=O)C=C[C@@H]1C/C=C\CCCC(=O)O	.	-	?	-	.	?
COc1ccc(O)c(C(=O)CC(=O)c2ccccc2C)c1	-[9.22 µM]	.	-	-	.	-[10 µM]
Cc1ccccc1-n1nnnc1SCc1ncc(-c2ccccc2)o1	-	-	-	10µM	-	-
C/C(=N\NC(N)=O)c1cccc(Cl)c1	-	-	-	-	?	-[10 µM]
CC(C)n1c(NCCc2ccccc2)nc2c1c(=O)n(C)c(=O)n2C	11µM	-	-	-	-	-[10 µM]
O=C(Oc1csc(=S)n1C(=O)c1ccccc1)c1ccccc1	-	4.47µM	-	3.16µM	-	-
Cc1nc2cnc(N(C)C)nc2n(CCc2ccccc2)c1=O	.	.	.	?	.	-
N[C@@H](Cn1cc(I)c(=O)n(Cc2ccc(C(=O)O)cc2)c1=O)C(=O)O	.	-	-	-	.	-
CCOC(=O)c1sc(NC(=O)CCN2CCC(C)CC2)c(C(=O)OCC)c1C	-	.	-	2.51µM	.	-
COc1ccc(CCN(C)Cc2nc(Cc3ccc(OC)c(OC)c3)no2)cc1OC	-[9.22 µM]	.	-	-	.	-[10 µM]
C#CCNC(=O)C1=C[C@@H](c2cn(C(C)=O)c3ccccc23)C[C@@H](OCc2ccc(CO)cc2)O1	-[9.22 µM]	.	-	-	.	-[10 µM]
COc1ccccc1OCC(=O)Sc1ccc(C)cc1	-	32µM	-	-	-	-
Clc1ccc(OCCCc2nc(-c3ccncc3)no2)c(Cl)c1	-	28µM	-	-	-	-
Cc1cc(C)c(C)c(S(=O)(=O)NCCC(=O)O)c1C	.	-	.	-	.	.
CCc1ccc(C2=NN(S(C)(=O)=O)C(c3cccs3)C2)cc1 (configuration not stated)	-[9.22 µM]	-	-	20µM	-100	-
CC(C)(C)C(=O)Nc1ccc(-c2nc3ccccc3c(=O)o2)cc1	-[9.22 µM]	.	-	?	.	-[10 µM]
c1ccc(-c2cc3c(N4CCCC4)ncnc3s2)cc1	-	.	-	?	.	-[10 µM]
CN(C)c1ncc2nc(-c3cc(F)cc(F)c3)c(=O)n(CCc3ccccc3)c2n1	.	.	.	?	.	-
COc1ccc2c(c1)Sc1ccccc1N2	7.94µM	.	?	-	.	-[10 µM]
CN(C)c1ccc(-c2nc3ccccn3c2/N=C/c2ccc(Br)cc2)cc1	-	-	-	?	-112	-[10 µM]
COc1ccc(/C=C2/C(=O)N(c3nc4ccccc4s3)N=C2CSc2ccc(Cl)cc2)cc1	?	14µM	-	?	-	-[10 µM]
C=CCOC(=O)C(C(C)=O)C(NC(=O)OC)c1ccco1 (configuration not stated)	.	.	-[13.1 µM]	-[13.5 µM]	.	-[10 µM]
COc1cccc(CS(=O)(=O)c2nnnn2-c2ccc(F)cc2Br)c1	.	-	-	?	.	-
CCC(=O)Nc1cc(C(=O)O)ccc1Sc1ccc(Cl)cc1	-	.	-	-	.	-
CCCCc1ccc(N/C(N)=N/c2nc(C)cc(C)n2)cc1	-[9.22 µM]	.	-	.	.	-[10 µM]
SMILES	HTT aggregate	HPGD block	CBFb-RUNX1 inh	ALDH1A1 inh	PNC assembly inh	HTT cytoprotect
c1ccc(CNc2ncnc3nc[nH]c23)cc1	-	-	-	-	-	-
CC(=O)NC(NC(C)=O)c1ccc(Br)cc1	-	-	-	-	-	-
O=C(c1ccc(F)cc1)N1CCN(Cc2ccccc2Br)CC1	-	-	-	?	-99	-[10 µM]
Cc1ccc(C(=O)Nc2onc(C)c2C#N)cc1	-	-	-	25.1µM	-	-[10 µM]
CC(C)(C)CC(C)(C)c1ccc(OCCOCC[N+](C)(C)Cc2ccccc2)cc1	28µM	-	-	.	.	-
C/C(=N/OCO/N=C(/C)c1ccc(F)cc1)c1ccc(F)cc1	-	-	-	-	-104.3	-[10 µM]
CC(=O)CC(=O)[C@@]1(O)CC[C@@H]2[C@@H]3C=C(C)C4=CC(=O)CC[C@@H]4[C@H]3CC[C@]21C	.	-	-	-	.	-
O=C(C1CCN(S(=O)(=O)c2ccc(-n3cnnn3)cc2)CC1)N1CCN(c2ccccc2)CC1	-	-	-	28.2µM	?	-[10 µM]
Clc1ccc(-c2ccc(-c3nn4c(-c5ccco5)nnc4s3)o2)cc1	.	.	.	.	.	-[0.074 µM]
CCCCNC(=O)c1sc2nc(C)cc(COC)c2c1-n1cccc1	-	-	-	?	-	-
CCCOc1ccc(N2C(=O)CC(SCCc3nc4ccccc4[nH]3)C2=O)cc1 (configuration not stated)	-[9.22 µM]	.	-	?	.	-[10 µM]
O=C(O)c1ccc2oc(SCC(=O)N3CCCCC3)nc2c1	-	8.9µM	-	-	-	-[10 µM]
Cc1ccccc1-c1cncnc1NCc1ccccc1	.	.	.	?	.	-
O=c1c(CCc2ccccc2)nc2cnc(Oc3ccccc3)nc2n1C[C@H]1CCCO1	.	-	.	?	.	-
COc1cc([N+](=O)[O-])cc(/C=N/NC(=O)CC#N)c1O	-	.	.	14.1µM	.	-
COc1ccc2c(c1)OC(C)(C)C(c1ccccc1)C2c1ccc(OCCN2CCCC2)cc1 (configuration not stated)	?	.	.	.	.	-
CCOC(=O)N1CCN(Cc2ccc(O)c3ncccc23)CC1	-[9.22 µM]	.	?	25.1µM	.	-[10 µM]
CC1(C)CC(=O)C2=C(C1)NC(=O)NC2c1ccccc1 (configuration not stated)	-	.	-	-	.	-[10 µM]
CCOc1ccc(Nc2n[nH]c(=S)s2)cc1	-	.	-	1.3µM	-	-[10 µM]
Cc1ccccc1CSCC(Nc1ccc(C(=O)O)cc1[N+](=O)[O-])C(=O)O (configuration not stated)	-	-	-	15.8µM	?	-
O=S(=O)(NCc1ccco1)c1cccc(S(=O)(=O)N2CCOCC2)c1	-	-	-	-	-	-
Cc1ccc(CSCc2ccc(C(=O)NCCCN3CCOCC3)o2)cc1	?	.	-	-	.	-
